Consider 20 compounds from PubChem BioAssay (NCATS).

Results filed as inconclusive are left out. Values without a mark were called inactive. Calls of active or inactive are those of the source. The call rests on the fitted dose curve; in most records, active means well fitted cell-killing curve with a large enough effect; inconclusive means small, poorly fitted or top-dose-only effect, or effect the other way; inactive means flat fitted curve, though single readings scatter.
On the % scale 0 is the no-effect control and ±100 the full control effect; potency means the concentration at half of the fitted maximal effect.

The subject of this experiment is C33A. Put plainly: Primary qHTS to identify gynecologic anti-cancer compounds using libraries of approved drugs and bioactive compounds (AID 1345084). Further: nearly all actives have a fitted effect of over 55% in size. Particulars: Gynecologic cancer cell panel viability, ATPlite luminescence, 48 h; series mostly up to 57.5 µM; activity change, negative = cytotoxicity: at the top concentration. In short, it runs like this: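 Luminescence from the ATPlite ATP-monitoring reagent indicates viable cell number; lower signal means cytotoxicity. Cells received compound 16 h after seeding and were exposed for 48 h across five concentrations.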
Background: In qHTS, concentration-response curves come from the screen itself.
For `CO/N=C(/C(=O)N[C@@H]1C(=O)N2C(C(=O)O)=C(Cn3ccc(=N)n3CCO)CS[C@H]12)c1csc(N)n1`, the “activity change, negative = cytotoxicity” value was 4.88%.
Still for that read-out and setting: next, `CC(C)=CCC[C@](C)(O)[C@H]1CC[C@]2(C)[C@@H]1[C@H](O)CC1[C@@]3(C)CC[C@H](O)C(C)(C)[C@@H]3[C@@H](O[C@@H]3O[C@H](CO)[C@@H](O)[C@H](O)[C@H]3O[C@@H]3O[C@H](CO)[C@@H](O)[C@H](O)[C@H]3O)C[C@]12C` (stereo not given in full): 14.7% [at 25.3 µM].
Take `C[C@@H]1O[C@@H](O[C@H]2[C@H](OC(=O)[C@]34CCC(C)(C)C[C@H]3C3=CCC5[C@@]6(C)C[C@H](O)[C@H](O[C@@H]7O[C@H](CO)[C@@H](O)[C@H](O)[C@H]7O)[C@@](C)(CO)C6[C@H](O)C[C@@]5(C)[C@]3(C)CC4)OC[C@H](O)[C@@H]2O)[C@H](O)[C@H](O)[C@H]1O[C@@H]1OC[C@@H](O)[C@H](O[C@@H]2OC[C@](O)(CO)[C@H]2O)[C@H]1O` (stereo not given in full): the activity change, negative = cytotoxicity is 7.14% [at 6.55 µM].
For `CC(=O)OC1C(O)CC2(C)C(CCC(C)C23Cc2c(O)cc(CO)c(C=O)c2O3)C1(C)C` (stereo not given), the “activity change, negative = cytotoxicity” value is 16.1% [at 25.3 µM].
For the compound `C/C(=C\CCC(C)CCO)C(=O)OC1(C)CCC2C(C(=O)O)=COC(OC3OC(CO)C(O)C(O)C3O)C21` (stereo not given), the “activity change, negative = cytotoxicity” value was 8.53% [at 25.3 µM].
Regarding `NC1(C(=O)NC(CCO)c2ccc(Cl)cc2)CCN(c2ncnc3[nH]ccc23)CC1` (stereo not given), the Potency was 2.24 µM (active).
On to `CC1(C)CCCC2(C)C(C(=O)O)=CCC12` (stereo not given), for which the “activity change, negative = cytotoxicity” value is -5.8%.
Still for that read-out and setting: next, `CCC(C)/C=C(C)/C=C/c1cc2c(cn1)C(=O)C(C)(OC(C)=O)C(O)=C2Cl` (stereo not given): -0.931% [at 38.5 µM]; `CC(O)/C=C/C1(O)C(C)C(O[C@@H]2O[C@H](CO)[C@@H](O)[C@H](O)[C@H]2O)C(O)CC1(C)C` (stereo not given in full): -6.75% [at 25.3 µM].
Still for that read-out and setting: next, `C[C@@H]1O[C@@H](O[C@H]2[C@H](OC(=O)[C@]34CCC(C)(C)C[C@H]3C3=CCC5[C@@]6(C)CC[C@H](O[C@@H]7O[C@H](C(=O)O)[C@@H](O)[C@H](O)[C@H]7O[C@@H]7O[C@H](CO)[C@H](O)[C@H](O)[C@H]7O)[C@@](C)(C=O)C6CC[C@@]5(C)[C@]3(C)C[C@H]4O)O[C@H](C)[C@H](O[C@@H]3O[C@H](C)[C@H](O)[C@H](O)[C@H]3O)[C@@H]2O)[C@H](O)[C@H](O)[C@H]1O[C@@H]1OC[C@@H](O)[C@H](O[C@@H]2O[C@H](CO)[C@@H](O)[C@H](O)[C@H]2O)[C@H]1O` (stereo not given in full): 29.4% [at 6.55 µM].
On to `COC(=O)C12CCC(C)C(C)C1C1=CCC3C4(C)CCC(OC(C)=O)C(C)(C)C4CCC3(C)C1(C)CC2` (stereo not given), for which the “activity change, negative = cytotoxicity” value was -2.11% [at 25.3 µM].
With `CCOc1cc(CC(=O)NC(CC(C)C)c2ccccc2N2CCCCC2)ccc1C(=O)O` (stereo not given), the “activity change, negative = cytotoxicity” value was 5.6%.
On the same count and under the same terms, next, `COC1=CC(=O)CC(C)C12Oc1cc(OC)cc(O)c1C2=O` (stereo not given): -2.55%; `O=C1CCC(=O)N(O)CCCCCNC(=O)CCC(=O)N(O)CCOCCNC(=O)CCC(=O)N(O)CCCCCN1`: -2.97% [at 25.3 µM].
`CCc1ccc(Cc2ccc3c(c2)[C@]2(OC3)O[C@H](CO)[C@@H](O)[C@H](O)[C@H]2O)cc1`: the “activity change, negative = cytotoxicity” value was 5.11%.
Consider `C=C(C(=O)O)C1CCC2(C)CCC(O)C(=C)C2C1` (stereo not given), for which the “activity change, negative = cytotoxicity” value was 17.8%.
Same read-out and setting: next, `C=C(C)C1CCC2(C(=O)O[C@@H]3O[C@H](CO[C@@H]4O[C@H](CO)[C@@H](O)[C@H](O)[C@H]4O)[C@@H](O)[C@H](O[C@@H]4O[C@@H](C)[C@H](O)[C@@H](O)[C@H]4O)[C@H]3O)CCC3(C(=O)O)C(CCC4C5(C)CCC(O)C(C)(C)C5CCC43C)C12` (stereo not given in full): -9.37% [at 11.6 µM]; `CC(NC(=O)C(O)C(C)C)C(=O)NC1C(=O)N(C)CCc2ccccc21` (stereo not given): 1.62%.
Still for that read-out and setting: next, `CNC(C)C(=O)NC(C(=O)N1CCCC1c1nc(C(=O)c2ccc(F)cc2)cs1)C1CCCCC1` (stereo not given): -22%; `CC(=O)O[C@@H]1[C@H](O)[C@@H](O[C@@H]2O[C@@H](C)[C@H](O[C@@H]3OC[C@@H](O)[C@H](O[C@@H]4OC[C@@H](O)[C@H](O)[C@H]4O)[C@H]3O)[C@@H](O[C@@H]3O[C@H](CO)[C@@H](O)[C@H](O)[C@H]3O)[C@H]2O)[C@H](OC(=O)[C@]23CCC(C)(C)C[C@H]2C2=CCC4[C@@]5(C)CC[C@H](O[C@@H]6O[C@H](C(=O)O)[C@@H](O)[C@H](O[C@@H]7OC[C@@H](O)[C@H](O)[C@H]7O)[C@H]6O[C@@H]6O[C@H](CO)[C@H](O)[C@H](O)[C@H]6O)[C@@](C)(C=O)C5CC[C@@]4(C)[C@]2(C)CC3)O[C@@H]1C` (stereo not given in full): 0.359% [at 6.55 µM].
